Screening results from PubChem BioAssay.
Sampled rows, rich in hits. Any-hit rate of the full collection: about 0.92%.
CIT2-GFP yeast: yeast TOR pathway CIT2-GFP modulation | S. cerevisiae CIT2-GFP strain, flow cytometry, 3 h; 100 means same as DMSO wells | GFP response vs DMSO, % at 10 µM | 320,000 tested, 0.065% active;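 active = GFP response relative to DMSO above a set limit, near the screen mean plus 3 SD, cut at about 150% in these data; inconclusive = Fewer than 70 cells measured for a yeast strain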;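 also: ratio of well median GFP fluorescence to mean of DMSO wells on the plate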
RPL19A-GFP yeast: modulators of TOR pathway RPL19A-GFP in S. cerevisiae; S. cerevisiae RPL19A-GFP strain, flow cytometry, 3 h; active compounds read low; percent response vs DMSO, % at 10 µM; 330,000 tested, 0.3% active;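 active = percent response vs DMSO below 50%; inconclusive = fewer than 70 events counted for the yeast strain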;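 also: median channel GFP fluorescence of the barcoded RPL19A-GFP strain; ratio of sample median GFP to plate DMSO average so 100% = DMSO; lower means less RPL19A-GFP as with rapamycin TOR inhibition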
LAP4 TOR yeast: modulators of TOR pathway LAP4-GFP in S. cerevisiae; S. cerevisiae LAP4-GFP multiplex, flow cytometry GFP, 3 h; median GFP as percent of DMSO wells; GFP response vs DMSO, % at 10 µM; 320,000 tested, 0.34% active; AID 2023;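 active = GFP response vs DMSO above a set limit, about the screen mean plus 3 SD, cut at about 150% in these data; inconclusive = under 70 cell events counted for the yeast strain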
MEP2-GFP yeast: modulators of TOR pathway MEP2-GFP in S. cerevisiae. S. cerevisiae MEP2-GFP strain, flow cytometry GFP, 3 h; 100% = DMSO control level. GFP response vs DMSO, % at 10 µM. 330,000 tested, 0.51% active. AID 2016;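 active = GFP response versus DMSO above a set limit, roughly screen mean plus 3 SD, cut at about 180% in these data; inconclusive = fewer than 70 cells counted for a yeast strain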;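 also: median GFP fluorescence of the barcode-gated MEP2-GFP cells per well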
AGP1-GFP MLPCN: modulators of TOR pathway AGP1-GFP in S. cerevisiae; S. cerevisiae AGP1-GFP multiplex flow cytometry, 3 h; GFP as percent of DMSO wells; GFP response vs DMSO, % at 10 µM; 320,000 tested, 0.02% active; AID 2066;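 active = GFP response relative to DMSO above a set limit, near screen average plus 3 SD, cut at about 150% in these data; inconclusive = fewer than 70 cells counted for the yeast strain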;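 also: median GFP channel fluorescence of the gated AGP1 strain per well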
* = called active by the depositor; ? = inconclusive; nt = no result given; [ ] = remark or other dose.

SMILES	CIT2-GFP yeast	RPL19A-GFP yeast	LAP4 TOR yeast	MEP2-GFP yeast	AGP1-GFP MLPCN
Cc1ccc(NC(=O)COC(=O)c2ccc(CN3CCCC3=O)cc2)c(Cl)c1	97	110	110	111	107
COC(=O)C(C(=O)Nc1ncccn1)C1CCCCCC1 (stereo unspecified)	?	?	107	317*[may fluoresce violet]	?
Cc1ccc(-n2c(C)cc(/C=N/NC(=O)Cn3c4ccccc4c(=O)c4ccccc43)c2C)cc1	?	37*[may fluoresce violet]	78	244*[may fluoresce violet]	20
Cc1ccc(NC(=S)N2CCSC2c2cccs2)cc1 (stereo unspecified)	165*	108	155*	182*	116
COc1ccc(OC)c2c1C(=O)C(Cl)=C(Cl)C2=O	?	44*[may fluoresce violet]	150	291*[may fluoresce violet]	14
COc1ccc(/C=N/Nc2nc(-c3cccnc3)nc3ccccc23)cc1OC	107	53	185*	116	87
CSCCC(NC(=O)COc1ccccc1)C(=O)N(C)Cc1ccc(Cl)cc1Cl (stereo unspecified)	96	104	101	103	111
O=C(O)CC1c2ccccc2CCN1S(=O)(=O)c1ccccc1 (stereo unspecified)	105	107	117	106	118
COc1ccc(CCNC(=O)CN(c2ccccc2OC)S(=O)(=O)c2ccc(C)cc2)cc1	103	95	94	98	100
O=C(O)C1CCC(NSc2ccccc2[N+](=O)[O-])CC1 (stereo unspecified)	96	90	199*	96	90
CCOC(=O)c1c(-c2ccccc2)oc2ccc(O)c(CN(C)C)c12	103	98	93	98	97
CCOC(=O)c1nn(-c2ccc(OCC)cc2)c2nc(-c3cccc(OC)c3)c(C#N)c(=O)n12	104	106	99	106	98
COc1ccccc1N=c1oc2cc(O)ccc2cc1C(=O)NCC1CCCO1 (stereo unspecified)	96	102	100	100	95
COCCCNC(=O)CC(NS(=O)(=O)c1ccc(C)cc1)c1ccco1 (stereo unspecified)	?	nt	92	238*[may fluoresce violet]	30
O=S(=O)(NC1=NCCCCC1)c1ccc2sc(NS(=O)(=O)c3ccc4ccccc4c3)nc2c1	?	41*[may fluoresce violet]	83	243*[may fluoresce violet]	22
COc1ccc(N=c2oc3cc(O)ccc3cc2C(=O)NCC2CCCO2)cc1 (stereo unspecified)	107	102	101	101	106
Cc1[nH][nH]c(=O)c1C(c1ccc(-c2ccc(F)cc2)o1)c1c(C)[nH][nH]c1=O	98	107	100	106	98
COCCNC(=O)c1ccc(Cl)c(Cl)c1	183*	116	215*	286*	118
O=C(O)CCC(=O)Nc1ccc(S(=O)(=O)c2ccc(NC(=O)CCC(=O)O)cc2)cc1	105	103	102	97	151*
CC(C)CCNC(=S)Nc1ccc([N+](=O)[O-])cc1	94	96	87	95	93
CCCCn1c(=O)c2ccccc2n2c(=S)[nH]nc12	?	43*[may fluoresce violet]	100	236*[may fluoresce violet]	?
O=c1nc2ccccc2c2n1CC(CN1CCN(c3ccc(F)cc3)CC1)N2 (stereo unspecified)	?	31*[may fluoresce violet]	81	94	?
O=c1cc(-c2ccc(C(F)(F)F)cc2)oc2ccccc12	?	44*[may fluoresce violet]	107	181*[may fluoresce violet]	?
O=C(CN1C(=O)C2CC=CCC2C1=O)Nc1nnc(SCc2ccc(Cl)cc2)s1 (stereo unspecified)	?	15*[may fluoresce violet]	103	?	nt
O=C(C1CC1)N1CCc2cc(Br)cc(S(=O)(=O)NCc3ccco3)c21	101	98	102	105	99
SMILES	CIT2-GFP yeast	RPL19A-GFP yeast	LAP4 TOR yeast	MEP2-GFP yeast	AGP1-GFP MLPCN
CCN1CCN(Cc2c(O)ccc3c(C)cc(=O)oc23)CC1	97	105	87	105	95
Cc1cc(/C=C2/SC(=S)N(c3ccc([N+](=O)[O-])cc3)C2=O)c(C)n1-c1cccnc1	142	103	115	144	97
COc1ccccc1OCc1cc(C(=O)N2CCN(C)C(c3ccccc3)C2)no1 (stereo unspecified)	92	96	107	97	95
COc1ccc(C(CNC(=O)c2cccc(S(=O)(=O)N3CCCCC3)c2)N2CCCC2)cc1 (stereo unspecified)	95	93	88	95	96
CCOC(=O)[C@H]1[C@H]2COc3ccc(OC)cc3[C@@H]2N2C(=O)CN(CC3CCCO3)C(=O)[C@@]12C (stereo partly specified)	98	94	92	95	100
CCSc1nnc(NC(=O)c2ccc3ccccc3n2)s1	?	54	128	208*[may fluoresce violet]	nt
CN=C1c2c(-c3ccccc3)c3cc(OC)ccc3n2CCN1C	?	57	78	236*[may fluoresce violet]	?
COc1cccc(C(=S)N2CCCC2)c1OC	98	96	97	100	100
CC(=O)NC(NC(C)=O)c1ccc(N(C)C)cc1	?	39*[may fluoresce violet]	105	219*[may fluoresce violet]	26
O=C(c1ccc([N+](=O)[O-])s1)N1CCN(c2ccccn2)CC1	102	105	104	105	110
CC1C2(C)OCC(C#N)(C(=N)O2)C1(C#N)C#N (stereo unspecified)	?	52	82	245*[may fluoresce violet]	?
COc1ccc(Cl)cc1NC(=O)COC(=O)C1COc2ccccc2O1 (stereo unspecified)	97	99	102	99	102
N#Cc1ccc(S(=O)(=O)N2CCC(C(=O)N3CCN(Cc4ccc5c(c4)OCO5)CC3)CC2)cc1	94	103	101	99	96
O=C(COC(=O)CSc1ccc(Cl)cc1)Nc1ccc2[nH]c(=O)[nH]c2c1	96	101	105	97	100
O=C(OC(c1ccc(NS(=O)(=O)c2ccccc2)cc1)(C(F)(F)F)C(F)(F)F)c1ccccc1	92	98	112	194*	91
O=C(NCCc1ccccc1)C1CCC(Cn2c(=O)c3ccccc3n(Cc3cccc(F)c3)c2=O)CC1 (stereo unspecified)	97	102	95	107	94
Cc1cc(=O)n(-c2ccc3ccccc3n2)[nH]1	95	101	165*	103	90
O=C(COc1ccc(Br)cc1)Nc1ccc(-c2nnc(-c3ccco3)o2)cc1	?	48*[may fluoresce violet]	110	177*[may fluoresce violet]	24
COc1ccc(Br)cc1/C=N/NC(=O)Cn1nnnc1N	84	85	336*	122	46
